# In PubChem BioAssay (EPA / NIEHS):
# “And” between values parts separate entries of the source, which are not always exact repeats. Equal entries are not always repeated. Records with an inconclusive call do not appear. The source made the active and inactive calls. How the source made its calls, unless noted: active means hit-call score of the fitted dose curve at least 0.9, where 1 is the maximum; inactive means score below 0.9.
# Experiments:
# [1] = read-out: Collagen I, COL1A1 (gene 1277); test: BSK_hDFCGF_CollagenI: BioMAP Diversity Plus: hDFCGF Assay for Collagen I Biomarker Activity (AID 2284250); details: primary human foreskin fibroblasts
# Method in brief: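 Primary human foreskin fibroblasts (hDFCGF system) exposed to chemical for 24 h; Collagen I measured by ELISA. Activity fitted in the positive direction relative to DMSO baseline, with SRB total-protein staining in parallel cultures for overt cytotoxicity.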
# [2] = molecular target: Nuclear receptor subfamily 1 group I member 3 (Homo sapiens) (UniProt Q14994); test: ATG_CAR_TRANS: Attagene TRANS-FACTORIAL HepG2 Assay for human Constitutive Androstane Receptor (CAR) (AID 2282969; active means hit-call score of the fitted dose curve at least 0.9, where 1 is the maximum;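 further: activators raise reporter mRNA above DMSO so AC50 marks induction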); details: HepG2 Attagene TRANS-FACTORIAL CAR reporter
# Method in brief: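 HepG2 cells transiently transfected with GAL4-UAS reporter units; TRANS format reads activity of exogenous chimeric NR-Gal4 protein. After 24 h dosing, reporter mRNA quantified by RT-PCR, 6-FAM labelling and capillary electrophoresis; gain of signal fitted against DMSO.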
# [3] = molecular target: Steroid hormone receptor ERR1 (Homo sapiens) (UniProt P11474); test: ATG_ERRa_TRANS: Attagene TRANS-FACTORIAL HepG2 Assay for human Estrogen-Related Receptor alpha (ERRa) (AID 2282971; active means hit-call score of the fitted dose curve at least 0.9, where 1 is the maximum); details: HepG2 Attagene TRANS reporter, ERRa transactivation
# Method in brief: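 Reporter transcript induction was quantified by RT-PCR and capillary electrophoresis of FAM-labelled, HpaI-cut products after 24 h treatment of HepG2 cells carrying transiently transfected GAL4-UAS reporter units and an exogenous ERRa-Gal4 fusion; activity scored as increase over DMSO.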
# [4] = read-out: TIMP metallopeptidase inhibitor 1 (TIMP1), TIMP1 (gene 7076); test: BSK_hDFCGF_TIMP1: BioMAP Diversity Plus: hDFCGF Assay for TIMP metallopeptidase inhibitor 1 (TIMP1) Biomarker Activity (AID 2283062); details: primary human foreskin fibroblasts; actives raise or lower the signal
# Method in brief: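 Human skin fibroblasts (primary), hDFCGF system; compound exposure 24 h; TIMP-1 by ELISA; bidirectional fit vs DMSO negative control; overt cytotoxicity by SRB in parallel wells.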
# [5] = read-out: Plasminogen activator inhibitor-1 (PAI1), SERPINE1 (gene 5054); test: BSK_hDFCGF_PAI1: BioMAP Diversity Plus: hDFCGF Assay for Plasminogen activator inhibitor-1 (PAI1) Biomarker Activity (AID 2283066); details: primary human foreskin fibroblasts; actives raise or lower the signal
# Method in brief: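 Human foreskin fibroblasts in the hDFCGF system were dosed with compound for 24 h; PAI-1 was quantified by ELISA. Bidirectional curve fitting used DMSO as negative control and baseline.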
# [6] = read-out: Interferon-gamma inducible Protein 10 (IP10), CXCL10 (gene 3627); test: BSK_KF3CT_IP10: BioMAP Diversity Plus: KF3CT Assay for Interferon-gamma inducible Protein 10 (IP10) Biomarker Activity (AID 2283068); details: primary human keratinocytes with fibroblasts; actives raise or lower the signal
# Method in brief: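 ELISA read-out of IP-10 after 24 h chemical dosing of human skin primary co-culture (keratinocytes, foreskin fibroblasts). Gain or loss of signal relative to DMSO, bidirectional curve fit.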
# [7] = BSK_KF3CT_SRB: Viability Assessment in the BioMAP Diversity Plus: KF3CT Assay (AID 2283069); details: primary human keratinocytes with fibroblasts;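 further: total protein by sulforhodamine B staining as a cytotoxicity measure; fitted for both signal gain and loss against DMSO baseline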
# Method in brief: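 Human keratinocyte and foreskin fibroblast co-culture exposed to chemical for 24 h. Total protein measured in parallel cultures by 0.1% sulforhodamine B staining after 10% TCA fixation, read at 560 nm; bidirectional fit relative to DMSO.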
# [8] = read-out: Interleukin-1 alpha (IL1a), IL1A (gene 3552); test: BSK_KF3CT_IL1a: BioMAP Diversity Plus: KF3CT Assay for Interleukin-1 alpha (IL1a) Biomarker Activity (AID 2283070); details: primary human keratinocytes with fibroblasts; actives raise or lower the signal
# Method in brief: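 Primary human keratinocyte plus foreskin fibroblast co-culture, dosed and measured at 24 h in 96-well plates. IL-1a level quantified by ELISA; bidirectional fit relative to DMSO.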
# [9] = read-out: TIMP metallopeptidase inhibitor 2 (TIMP2), TIMP2 (gene 7077); test: BSK_KF3CT_TIMP2: BioMAP Diversity Plus: KF3CT Assay for TIMP metallopeptidase inhibitor 2 (TIMP2) Biomarker Activity (AID 2283071); details: primary human keratinocytes with fibroblasts; actives raise or lower the signal
# Method in brief: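 Human primary keratinocyte/foreskin fibroblast co-culture dosed with chemical and sampled at 24 h. TIMP-2 levels quantified by ELISA; bidirectional fitting against DMSO negative control as baseline.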
# [10] = read-out: Matrix Metallopeptidase 9 (MMP9), MMP9 (gene 4318); test: BSK_KF3CT_MMP9: BioMAP Diversity Plus: KF3CT Assay for Matrix Metallopeptidase 9 (MMP9) Biomarker Activity (AID 2283074); details: primary human keratinocytes with fibroblasts; actives raise or lower the signal
# Method in brief: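 Human keratinocyte and foreskin fibroblast co-culture exposed to chemicals for 24 h; MMP9 biomarker measured by ELISA, bidirectional fitting relative to DMSO; cytotoxicity tracked by SRB total protein staining in parallel cultures.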
# [11] = read-out: urokinase plasminogen activator (uPA), PLAU (gene 5328); test: BSK_KF3CT_uPA: BioMAP Diversity Plus: KF3CT Assay for urokinase plasminogen activator (uPA) Biomarker Activity (AID 2283075); details: primary human keratinocytes with fibroblasts; actives raise or lower the signal
# Method in brief: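 Primary human keratinocyte/foreskin fibroblast co-culture exposed to chemical; uPA measured by ELISA at 24 h. Bidirectional fit versus DMSO, with parallel SRB total-protein staining for cytotoxicity.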
# [12] = BSK_LPS_SRB: Viability Assessment in the BioMAP Diversity Plus: LPS Assay (AID 2283079); details: primary human HUVEC with PBMC;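 further: total protein by sulforhodamine B absorbance as a cytotoxicity measure; measured one day after compound addition; fitted in both directions against DMSO so loss or gain of signal counts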
# Method in brief: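 Readout is SRB absorbance at 560 nm (0.1% stain, TCA-fixed parallel cultures) as a total-protein cytotoxicity measure. Cells: primary human umbilical vein endothelium plus peripheral blood mononuclear cells, 24 h after chemical exposure; DMSO served as baseline.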
# [13] = read-out: Tumor necrosis factor (Homo sapiens) (UniProt P01375); test: BSK_LPS_TNFa: BioMAP Diversity Plus: LPS Assay for Tumour Necrosis Factor alpha (TNFa) Biomarker Activity (AID 2283085); details: primary human HUVEC with PBMC; actives raise or lower the signal
# Method in brief: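 Human umbilical vein endothelial cells co-cultured with PBMC were exposed to test chemical and TNFa measured by ELISA 24 h after dosing. Bidirectional curve fitting was done relative to DMSO as negative control and baseline.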
# [14] = read-out: Vascular cell adhesion molecule 1 (VCAM1), VCAM1 (gene 7412); test: BSK_LPS_VCAM1: BioMAP Diversity Plus: LPS Assay for Vascular cell adhesion molecule 1 (VCAM1) Biomarker Activity (AID 2283086); details: primary human HUVEC with PBMC; actives raise or lower the signal
# Method in brief: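 Human umbilical vein endothelial cells co-cultured with peripheral blood mononuclear cells under LPS stimulation were exposed to test chemical for 24 h. VCAM-1 levels were then measured by ELISA, with bidirectional curve fitting relative to DMSO as negative control and baseline.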
# CD38, CD38 (gene 952) = test: BSK_SAg_CD38: BioMAP Diversity Plus: SAg Assay for CD38 Biomarker Activity (AID 2283087); details: primary human HUVEC with PBMC; actives raise or lower the signal
# Method in brief: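 Fluorescence ELISA of cell-surface CD38 served as the read-out, with either increase or decrease fitted against DMSO controls. Cells were a human umbilical vein endothelium plus PBMC co-culture under SEB/TSST-1 stimulation, measured 24 h after dosing.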
# [15] = read-out: Monocyte Chemoattractant Protein-1 (MCP1), CCL2 (gene 6347); test: BSK_SAg_MCP1: BioMAP Diversity Plus: SAg Assay for Monocyte Chemoattractant Protein-1 (MCP1) Biomarker Activity (AID 2283090); details: primary human HUVEC with PBMC; actives raise or lower the signal
# Method in brief: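 MCP-1 levels in the endothelial–PBMC SAg co-culture were quantified by ELISA at 24 h post-dosing; both increases and decreases versus DMSO scored. Cytotoxicity monitored by SRB total protein in parallel cultures.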
# [16] = read-out: Monokine induced gamma interferon (MIG), CXCL9 (gene 4283); test: BSK_SAg_MIG: BioMAP Diversity Plus: SAg Assay for Monokine induced gamma interferon (MIG) Biomarker Activity (AID 2283092); details: primary human HUVEC with PBMC; actives raise or lower the signal
# Method in brief: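 Endothelial cells and PBMC were co-cultured, exposed to test chemicals, and sampled 24 h later. MIG was measured by ELISA, and responses were fitted in both directions relative to DMSO.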
# [17] = BSK_SAg_Proliferation: Cell Proliferation Assessment in the BioMAP Diversity Plus: SAg Assay (AID 2283095); details: primary human HUVEC with PBMC;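 further: relative cell number as total protein by SRB absorbance in sub-confluent culture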
# Method in brief: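 Human umbilical vein endothelial cells co-cultured with peripheral blood mononuclear cells; total protein measured by sulforhodamine B staining (0.1% SRB after 10% TCA fixation), absorbance at 560 nm, at 96 h. Bidirectional fit against DMSO baseline.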
# [18] = BSK_SAg_SRB: Viability Assessment in the BioMAP Diversity Plus: SAg Assay (AID 2283096); details: primary human HUVEC with PBMC;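 further: cells read one day after compound addition; hits may be either gain or loss of signal compared with DMSO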
# Method in brief: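 Human umbilical vein endothelial cells co-cultured with PBMC, read 24 h after compound dosing. Total protein measured by sulforhodamine B staining (0.1% SRB after 10% TCA fixation, absorbance 560 nm); bidirectional fit versus DMSO baseline.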
# [19] = molecular target: Bile acid receptor (Homo sapiens) (UniProt Q96RI1); test: ATG_FXR_TRANS: Attagene TRANS-FACTORIAL HepG2 Assay for Farnesoid X Receptor (FXR) (AID 2282979; active means hit-call score of the fitted dose curve at least 0.9, where 1 is the maximum;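 further: hits raise reporter mRNA above DMSO so AC50 marks FXR activation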); details: HepG2 Attagene TRANS FXR-GAL4 reporter transcription
# Method in brief: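 Transient transfection of HepG2 with multiplexed GAL4-UAS reporter units; exogenous FXR-GAL4 chimera. Dose 24 h → TriZol RNA → oligo(dT) RT → PCR, 6-FAM primer extension, HpaI cut → CE. Gain vs DMSO.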
# Chain of Bile acid receptor (Homo sapiens) (Q96RI1 whole entry, looked up, the tested form may be a part): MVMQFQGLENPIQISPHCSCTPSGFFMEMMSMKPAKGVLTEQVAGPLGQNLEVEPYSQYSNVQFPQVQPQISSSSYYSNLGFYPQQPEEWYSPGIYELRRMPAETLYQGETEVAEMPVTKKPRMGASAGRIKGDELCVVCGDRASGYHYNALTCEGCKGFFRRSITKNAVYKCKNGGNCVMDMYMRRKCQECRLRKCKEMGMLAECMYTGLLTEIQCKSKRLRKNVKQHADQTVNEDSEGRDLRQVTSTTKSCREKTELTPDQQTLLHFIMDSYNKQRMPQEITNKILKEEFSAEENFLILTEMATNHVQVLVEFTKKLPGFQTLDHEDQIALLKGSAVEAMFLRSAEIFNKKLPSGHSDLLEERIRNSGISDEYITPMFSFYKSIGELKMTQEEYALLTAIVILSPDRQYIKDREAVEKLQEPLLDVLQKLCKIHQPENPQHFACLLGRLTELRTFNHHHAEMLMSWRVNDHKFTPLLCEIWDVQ
# Chain of Nuclear receptor subfamily 1 group I member 3 (Homo sapiens) (Q14994 whole entry, looked up, the tested form may be a part): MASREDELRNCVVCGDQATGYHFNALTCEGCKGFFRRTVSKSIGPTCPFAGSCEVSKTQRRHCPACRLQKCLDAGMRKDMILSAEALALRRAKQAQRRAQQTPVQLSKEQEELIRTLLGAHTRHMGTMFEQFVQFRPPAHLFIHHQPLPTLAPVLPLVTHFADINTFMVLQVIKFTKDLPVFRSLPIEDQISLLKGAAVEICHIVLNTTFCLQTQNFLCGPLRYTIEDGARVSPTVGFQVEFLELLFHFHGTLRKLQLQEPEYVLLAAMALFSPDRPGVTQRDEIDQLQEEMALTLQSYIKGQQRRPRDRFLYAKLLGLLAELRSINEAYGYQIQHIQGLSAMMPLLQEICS
# Chain of Steroid hormone receptor ERR1 (Homo sapiens) (P11474 whole entry, looked up, the tested form may be a part): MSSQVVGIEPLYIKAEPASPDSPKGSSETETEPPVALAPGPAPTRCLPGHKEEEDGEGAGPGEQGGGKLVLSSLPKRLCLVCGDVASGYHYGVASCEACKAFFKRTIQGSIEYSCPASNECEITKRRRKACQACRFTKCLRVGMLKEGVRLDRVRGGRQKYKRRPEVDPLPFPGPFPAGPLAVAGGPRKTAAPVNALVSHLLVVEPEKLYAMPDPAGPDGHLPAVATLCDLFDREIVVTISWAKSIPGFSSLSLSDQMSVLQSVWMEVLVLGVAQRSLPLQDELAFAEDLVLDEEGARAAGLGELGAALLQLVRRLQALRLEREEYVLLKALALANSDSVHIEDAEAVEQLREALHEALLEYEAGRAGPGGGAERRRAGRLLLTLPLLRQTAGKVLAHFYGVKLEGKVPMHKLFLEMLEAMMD
# Chain of Tumor necrosis factor (Homo sapiens) (P01375 whole entry, looked up): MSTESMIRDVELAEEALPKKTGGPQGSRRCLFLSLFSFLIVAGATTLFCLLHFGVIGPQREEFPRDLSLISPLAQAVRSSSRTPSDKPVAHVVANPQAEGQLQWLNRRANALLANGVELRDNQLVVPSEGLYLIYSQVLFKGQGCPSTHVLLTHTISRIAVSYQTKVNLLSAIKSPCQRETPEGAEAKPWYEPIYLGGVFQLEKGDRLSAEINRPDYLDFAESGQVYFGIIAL
structure (smiles),measurement,setting,value
CC[N+](CC)(CC(=O)Nc1c(C)cccc1C)Cc1ccccc1 (tested in a mixture with another compound),outcome,[1],inactive
O=C(C(=O)c1ccccc1)c1ccccc1,outcome,[2],inactive
same,outcome,[3],inactive
same,outcome,[4],inactive
same,outcome,[5],inactive
same,outcome,[6],inactive
same,outcome,[7],inactive
same,outcome,[8],inactive
same,outcome,[9],inactive
same,outcome,[10],inactive
same,outcome,[11],inactive
same,outcome,[12],inactive
same,outcome,[13],inactive
same,outcome,[14],inactive
same,outcome,"CD38, CD38 (gene 952)",inactive
same,outcome,[15],inactive
same,outcome,[16],inactive
same,outcome,[17],inactive
same,outcome,[18],inactive
Oc1ccc(Cl)cc1C1CCCC1,AC50,[19],18.5 µM (active)
CCCCOC(=O)COc1ccc(Cl)cc1Cl,outcome,[2],inactive
COC(=O)CCSCCC(=O)OC,outcome,[19],inactive
CCCCCCCC#N,outcome,[3],inactive
CCC(C)NC(N)=O (stereo not drawn),outcome,[2],inactive
CCOc1ccc2c(c1)C(C)CC(C)(C)N2 (stereo not drawn),outcome,[2],inactive
same,outcome,[19],inactive
C=CC(C)(CCC=C(C)C)OC(=O)c1ccccc1 (stereo not drawn),outcome,[19],inactive
COc1c2occc2cc2ccc(=O)oc12,outcome,[19],inactive
NC(N)=Nc1nc(CSCCC(N)=NS(N)(=O)=O)cs1,outcome,[3],inactive
same,outcome,[19],inactive
CC/C=C\CCCCCO,outcome,[2],inactive
same,outcome,[3],inactive
COC(=O)/C=C\C(=O)OC,outcome,[3],inactive
same,outcome,[4],inactive
same,outcome,[5],inactive
same,outcome,[6],inactive
same,outcome,[7],inactive
same,outcome,[8],inactive
same,outcome,[9],inactive
same,outcome,[10],inactive
same,outcome,[11],inactive
same,outcome,[12],inactive
same,outcome,[13],inactive
same,AC50,[14],8.6 µM (active)
same,outcome,"CD38, CD38 (gene 952)",inactive
same,outcome,[15],inactive
same,outcome,[16],inactive
same,outcome,[17],inactive
same,outcome,[18],inactive
CN(C)Cc1cc(C(C)(C)C)c(O)c(C(C)(C)C)c1,outcome,[4],inactive
same,outcome,[5],inactive
same,outcome,[6],inactive
same,outcome,[7],inactive
same,outcome,[8],inactive
same,outcome,[9],inactive
same,outcome,[10],inactive
same,outcome,[11],inactive
same,outcome,[12],inactive
same,outcome,[13],inactive
same,outcome,[14],inactive
same,outcome,"CD38, CD38 (gene 952)",inactive
same,outcome,[15],inactive
same,outcome,[16],inactive
same,AC50,[17],17.5 µM (active) and 20 µM (active)
same,outcome,[18],inactive
same,outcome,[1],inactive
NC(=O)c1ccc([N+](=O)[O-])cc1Cl,outcome,[19],inactive
O=C(c1ccccc1)c1ccccc1O,outcome,[2],inactive
same,outcome,[3],inactive
Brc1ccc(Oc2ccc(Br)cc2)cc1,outcome,[2],inactive
OCCc1ccccn1,outcome,[2],inactive
Clc1ccc(Sc2cc(Cl)c(Cl)cc2Cl)cc1,outcome,[2],inactive
c1cc[c]([Bi]([c]2ccccc2)[c]2ccccc2)cc1,outcome,[2],inactive
CCOC(=O)CC(=O)OCC,outcome,[19],inactive
O=C(CC(C(=O)OC1CCCCC1)S(=O)(=O)O)OC1CCCCC1 (stereo not drawn),outcome,[2],inactive
same,outcome,[19],inactive
Sc1nc2ccccc2s1,outcome,[2],inactive
same,outcome,[4],inactive
same,outcome,[5],inactive
same,outcome,[6],inactive
same,outcome,[7],inactive
same,outcome,[8],inactive
same,outcome,[9],inactive
same,outcome,[10],inactive
same,outcome,[11],inactive
same,AC50,[12],3.97 µM (active)
same,outcome,[13],inactive
same,outcome,[14],inactive
same,outcome,"CD38, CD38 (gene 952)",inactive
same,outcome,[15],inactive
same,outcome,[16],inactive
same,outcome,[17],inactive
same,outcome,[18],inactive
